Data as given in PubChem BioAssay AID1159580 (chemical genetic matrix, 2015).
In all, about 5,500 compounds went through this assay and about 2,000 (36%) were called active. Another 18% or so got no clear call; they are omitted. No stated cut-off is given here; in the data, active means normalized growth mostly below about 0.91 (no sharp cut-off); inconclusive means no clear call, values can overlap the other calls; inactive means mostly above about 0.92. The list shows a part of the results.

Experiment: chemical genetic growth profiling, strain panel (AID 1159580);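 further: tested at 20 µM; growth read once vehicle control cultures reached saturation at 30 °C; 1 = growth at the plate median or of vehicle wells; lower values mean less growth of the strain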
Details: growth OD

Measured: normalized growth

O=C(O)CN(CC(=O)O)Cc1cc2c(-c3ccccc3C(=O)O)c3cc(CN(CC(=O)O)CC(=O)O)c(=O)cc-3oc2cc1O
active: S. cerevisiae deletion strains, locus YLR262C, strain YPT6 (second series), active compounds read low 0.817 | S. cerevisiae deletion strains, locus YMR058W, strain fet3, active compounds read low 0.466 | S. cerevisiae deletion strains, locus YNL209W, strain ssb2, active compounds read low 0.911 | S. cerevisiae deletion strains, locus YOR106W, strain vam3, active compounds read low 0.773 | S. cerevisiae deletion strains, locus YOR270C, strain vph1, active compounds read low 0.764 | S. cerevisiae deletion strains, locus YPL051W, strain arl3, active compounds read low 0.867
inactive: S. cerevisiae deletion strains, locus YJR043C, strain POL32, active compounds read low 1.01 | S. cerevisiae deletion strains, locus YJR075W, strain HOC1, active compounds read low 1.03 | S. cerevisiae deletion strains, locus YKL009W, strain mrt4, active compounds read low 1.02 | S. cerevisiae deletion strains, locus YKL068W, active compounds read low 1.01 | S. cerevisiae deletion strains, locus YKL085W, strain MDH1 (second series), active compounds read low 1.01 | S. cerevisiae deletion strains, locus YKL085W, strain MDH1, active compounds read low 1.01 | S. cerevisiae deletion strains, locus YKL160W, strain elf1, active compounds read low 0.96 | S. cerevisiae deletion strains, locus YKL190W, strain CNB1, active compounds read low 1.01 | S. cerevisiae deletion strains, locus YKR001C, strain vps1, active compounds read low 1.02 | S. cerevisiae deletion strains, locus YKR026C, strain gcn3, active compounds read low 0.986 | S. cerevisiae deletion strains, locus YKR091W, strain srl3, active compounds read low 0.965 | S. cerevisiae deletion strains, locus YLL001W, strain dnm1, active compounds read low 0.984 | S. cerevisiae deletion strains, locus YLL026W, active compounds read low 0.987 | S. cerevisiae deletion strains, locus YLL041C, strain sdh2, active compounds read low 0.974 | S. cerevisiae deletion strains, locus YLR027C, strain aat2, active compounds read low 0.969 | S. cerevisiae deletion strains, locus YLR039C, strain RIC1, active compounds read low 1.05 | S. cerevisiae deletion strains, locus YLR058C, strain SHM2, active compounds read low 1 | S. cerevisiae deletion strains, locus YLR102C, strain apc9, active compounds read low 1.03 | S. cerevisiae deletion strains, locus YLR221C, strain rsa3, active compounds read low 0.984 | S. cerevisiae deletion strains, locus YLR258W, strain gsy2, active compounds read low 0.967 | S. cerevisiae deletion strains, locus YLR262C, strain YPT6, active compounds read low 1.06 | S. cerevisiae deletion strains, locus YLR268W, strain sec22, active compounds read low 1.01 | S. cerevisiae deletion strains, locus YLR320W, strain mms22, active compounds read low 0.973 | S. cerevisiae deletion strains, locus YLR330W, strain CHS5, active compounds read low 1.01 | S. cerevisiae deletion strains, locus YLR342W, strain FKS1 (second series), active compounds read low 1 | S. cerevisiae deletion strains, locus YLR342W, strain FKS1, active compounds read low 0.964 | S. cerevisiae deletion strains, locus YLR357W, strain rsc2, active compounds read low 0.896 | S. cerevisiae deletion strains, locus YLR370C, strain arc18, active compounds read low 0.964 | S. cerevisiae deletion strains, locus YLR371W, strain rom2, active compounds read low 1.02 | S. cerevisiae deletion strains, locus YLR384C, strain iki3, active compounds read low 0.973 | S. cerevisiae deletion strains, locus YLR418C, strain cdc73, active compounds read low 1.03 | S. cerevisiae deletion strains, locus YML016C, strain PPZ1, active compounds read low 1.01 | S. cerevisiae deletion strains, locus YML032C, strain rad52, active compounds read low 1.03 | S. cerevisiae deletion strains, locus YML120C, strain ndi1, active compounds read low 0.968 | S. cerevisiae deletion strains, locus YML124C, strain tub3, active compounds read low 1.02 | S. cerevisiae deletion strains, locus YMR078C, strain ctf18, active compounds read low 1.03 | S. cerevisiae deletion strains, locus YMR125W, strain sto1, active compounds read low 1.01 | S. cerevisiae deletion strains, locus YMR129W, active compounds read low 0.964 | S. cerevisiae deletion strains, locus YMR205C, strain PFK2, active compounds read low 0.989 | S. cerevisiae deletion strains, locus YMR223W, strain ubp8, active compounds read low 1 | S. cerevisiae deletion strains, locus YMR231W, strain pep5, active compounds read low 0.942 | S. cerevisiae deletion strains, locus YMR263W, strain SAP30, active compounds read low 1.02 | S. cerevisiae deletion strains, locus YMR307W, strain GAS1, active compounds read low 0.947 | S. cerevisiae deletion strains, locus YNL067W, strain RPL9B, active compounds read low 1.03 | S. cerevisiae deletion strains, locus YNL071W, strain lat1, active compounds read low 0.973 | S. cerevisiae deletion strains, locus YNL128W, strain TEP1, active compounds read low 0.96 | S. cerevisiae deletion strains, locus YNL153C, strain GIM3, active compounds read low 0.998 | S. cerevisiae deletion strains, locus YNL233W, strain BNI4, active compounds read low 0.994 | S. cerevisiae deletion strains, locus YNL248C, strain rpa49, active compounds read low 1.02 | S. cerevisiae deletion strains, locus YNL250W, strain rad50, active compounds read low 1.01 | S. cerevisiae deletion strains, locus YNL271C, strain bni1, active compounds read low 1.01 | S. cerevisiae deletion strains, locus YNL298W, strain CLA4, active compounds read low 1.04 | S. cerevisiae deletion strains, locus YNL307C, strain MCK1, active compounds read low 1.03 | S. cerevisiae deletion strains, locus YNL322C, strain KRE1 (second series), active compounds read low 0.967 | S. cerevisiae deletion strains, locus YNL322C, strain KRE1, active compounds read low 1.01 | S. cerevisiae deletion strains, locus YNR049C, strain mso1, active compounds read low 0.956 | S. cerevisiae deletion strains, locus YNR052C, strain pop2, active compounds read low 1.02 | S. cerevisiae deletion strains, locus YOL006C, strain TOP1, active compounds read low 1 | S. cerevisiae deletion strains, locus YOL012C, strain htz1 1.12 | S. cerevisiae deletion strains, locus YOL147C, strain pex11, active compounds read low 1.02 | S. cerevisiae deletion strains, locus YOR001W, strain rrp6, active compounds read low 0.939 | S. cerevisiae deletion strains, locus YOR061W, strain CKA2, active compounds read low 1 | S. cerevisiae deletion strains, locus YOR069W, strain VPS5, active compounds read low 1.01 | S. cerevisiae deletion strains, locus YOR070C, strain gyp1, active compounds read low 0.986 | S. cerevisiae deletion strains, locus YOR080W, strain dia2, active compounds read low 0.947 | S. cerevisiae deletion strains, locus YOR083W, strain WHI5, active compounds read low 0.958 | S. cerevisiae deletion strains, locus YOR136W, strain idh2, active compounds read low 1.02 | S. cerevisiae deletion strains, locus YOR144C, strain elg1, active compounds read low 1.02 | S. cerevisiae deletion strains, locus YOR184W, strain ser1, active compounds read low 1.03 | S. cerevisiae deletion strains, locus YOR265W, strain rbl2, active compounds read low 0.984 | S. cerevisiae deletion strains, locus YOR290C, strain snf2, active compounds read low 0.904 | S. cerevisiae deletion strains, locus YOR316C, strain cot1, active compounds read low 1.02 | S. cerevisiae deletion strains, locus YPL055C, strain LGE1, active compounds read low 0.974 | S. cerevisiae deletion strains, locus YPL078C, strain atp4, active compounds read low 0.939 | S. cerevisiae deletion strains, locus YPL106C, strain sse1, active compounds read low 0.87 | S. cerevisiae deletion strains, locus YPL240C, strain hsp82, active compounds read low 0.971 | S. cerevisiae deletion strains, locus YPL241C, strain CIN2, active compounds read low 0.987 | S. cerevisiae deletion strains, locus YPR119W, strain clb2, active compounds read low 1.02 | S. cerevisiae deletion strains, locus YPR141C, strain kar3, active compounds read low 1.02 | S. cerevisiae deletion strains, locus YPR163C, strain tif3, active compounds read low 1.01 | S. cerevisiae deletion strains, locus YPR167C, strain met16, active compounds read low 1.03 | S. cerevisiae deletion strains, strain wtn01, active compounds read low 1.01 | S. cerevisiae strains, strain wild type, active compounds read low 0.999
